From PubChem BioAssay AID504834 (National Center for Advancing Translational Sciences (NCATS), 2011)
About 22,000 (6.9%) of roughly 320,000 compounds were called active. Not shown: some 27% with an inconclusive outcome. Calls follow the shape of the dose curve; as a rule, active = well fitted inhibition curve with a large enough effect; inconclusive = small, poorly fitted or top-dose-only effect, or another doubt; inactive = no such curve, though single readings can be large or run the other way. Many of the other results were omitted from the sample, so actives are more common in it than they were.
% is scaled to controls: 0 for no effect and ±100 for the full control effect; potency is read from the fitted curve at half-maximal effect.

Test: Primary qHTS for delayed death inhibitors of the malarial parasite plastid, 96 hour incubation
Conditions: P. falciparum luciferase reporter growth; series mostly up to 28.7 µM; activity change, negative = inhibition: at the top concentration
Excerpt: The goal of this screen is to discover new antimalarial compounds that act by inhibiting the development of the apicoplast in the malarial parasite Plasmodium falciparum. The biochemical processes that make this organelle essential for erythrocytic stage parasites are not well understood. However, antibiotics such as azithromycin and tetracycline, which target the apicoplast translational machinery, have a potent antimalarial effect.
We have developed a cell-based assay that measures parasite growth based on the expression of an integrated copy of a firefly luciferase reporter. To detect small molecules that cause this "delayed death" phenotype, erythrocytes infected with the luciferase-expressing parasites were incubated with compounds for either one or two generations, corresponding to 48 and 96 hours, respectively. Compounds that inhibit parasite growth in the second generation, but not the first, should be enriched in antimalarials that target the apicoplast. Growth inhibition is detected by a decrease in luciferase activity.
Assay Provider: David Fidock and Eric Ekland, Columbia University
Keywords: NIH Roadmap, MLPCN, MLI, MLSMR, qHTS, NCGC, qHTS, malaria, luciferase, viability
Four microliters of infected erythrocytes (2% hematocrit, 0.05% parasitemia final concentration) in culture medium were dispensed and the plates incubated for 96 hours at 37 C in 5% CO2. Two microliters of luciferase detection reagent was added and luminescence was detected by a ViewLux (PerkinElmer) reader.
With `O=C(NCCSc1ncc(-c2ccccc2)[nH]1)c1ccco1` the “activity change, negative = inhibition” value was 15% (inactive).
In the case of `CCc1ccc(OCC(=O)NCC(c2ccc(Cl)cc2)N2CCCCC2)cc1` (stereo not given), the “activity change, negative = inhibition” value is reported as 19.3% (inactive).
In the case of `CCOC(=O)C1=C(C)NC(=S)NC1c1cccs1` (stereo not given), the “activity change, negative = inhibition” value is reported as 16.8% (inactive).
For `Fc1cnc(N2CCOCC2)nc1NCc1ccccc1`, the Potency was 2.94 µM (active).
With `CN(C(=O)c1ccccc1)c1nccnc1C#N` the “activity change, negative = inhibition” value was -10% (inactive).
For `CC1CN(C(=S)Nc2ccccc2F)CC(C)O1` (stereo not given), the “activity change, negative = inhibition” value was -42% (inactive).
For `CCOC(=O)N1CCC(NC(=O)C(NS(=O)(=O)c2ccc3c(c2)CCN3C(=O)CC)C(C)C)CC1` (stereo not given), the Potency was 16.5 µM (active).
For `COc1ccccc1C(=O)Nc1ccc(OCC(=O)N2CCCCC2)cc1`, the “activity change, negative = inhibition” value was -28.2% (inactive).
For `CC(=O)NN1C(=O)c2ccccc2NC1c1ccccc1` (stereo not given), the “activity change, negative = inhibition” value was -3.77% (inactive).
With `COC(=O)CNC(=O)c1ccccc1F` the “activity change, negative = inhibition” value was 9.78% (inactive).
With `CCCSc1nc2sc3c(c2c(=O)n1-c1ccc(OC)cc1)CCN(C)C3` the Potency was 4.65 µM (active).
For `Cc1ccc(S(=O)(=O)N2CCOCC2)cc1NC(=O)CSc1nnc(N)s1`, the “activity change, negative = inhibition” value was -4.94% (inactive).
In the case of `Cc1cccc(C(=O)N2CCN(S(=O)(=O)N3CCCCC3)CC2)c1`, the “activity change, negative = inhibition” value is reported as 30.2% (inactive).
For `Cc1ccc(SCCC(=O)NCc2ccccn2)cc1`, the “activity change, negative = inhibition” value was -27.1% (inactive).
In the case of `Cc1ccc(CNC(=O)CSc2nnc3c(n2)[nH]c2ccc(F)cc23)cc1`, the “activity change, negative = inhibition” value is reported as 19.9% (inactive).
In the case of `CCCCCN(C(=O)CCC(=O)OCC(=O)NC1CCC(C)CC1)c1c(N)n(CCCC)c(=O)[nH]c1=O` (stereo not given), the Potency is reported as 14.7 µM (active).
In the case of `CCN(CC(=O)NCC(=O)Nc1cccc(C)c1C)Cc1ccccc1`, the “activity change, negative = inhibition” value is reported as -12.1% (inactive).
In the case of `COC(=O)C(C)n1cnc2c(nnn2-c2cccc(Cl)c2)c1=O` (stereo not given), the “activity change, negative = inhibition” value is reported as -9.8% (inactive).
In the case of `O=C1CCNCCN1[C@H](CO)Cc1ccccc1`, the “activity change, negative = inhibition” value is reported as -16.3% (inactive).
For `O=C1NC(=O)C(CCc2ccccn2)(Cc2cccc(Cl)c2Cl)C(=O)N1c1ccc(Br)cc1` (stereo not given), the “activity change, negative = inhibition” value was 30.6% (inactive).
In the case of `COC(=O)c1sccc1NC(=S)Nc1ccc(C)cc1`, the “activity change, negative = inhibition” value is reported as 2.1% (inactive).
For `Cc1nc2ccccc2n1CC(=O)N/N=C/c1cccnc1`, the “activity change, negative = inhibition” value was 16.2% (inactive).
For `COc1ccc(CC(=O)N/N=C(\C)c2ccccn2)cc1`, the Potency was 3.29 µM (active).
For `C=CCN1C(=O)C2(OCCCO2)c2cccc(Cl)c21`, the “activity change, negative = inhibition” value was -23.1% (inactive).
For `COc1ccc(Cc2nc(-c3ccccn3)no2)cc1OC`, the “activity change, negative = inhibition” value was 14.9% (inactive).
With `CCOc1ccc(C(=O)Nc2cccc(SC)c2)cc1` the “activity change, negative = inhibition” value was 186% (inactive).
For `O=C(NCCCN1CCOCC1)c1cnn2c(-c3ccccc3)cc(-c3ccccc3)nc12`, the Potency was 9.28 µM (active).
In the case of `Cc1ccc(S(=O)(=O)N(Cc2cccc([N+](=O)[O-])c2)C(=O)N2CCN(C)CC2)cc1`, the “activity change, negative = inhibition” value is reported as -2.96% (inactive).
In the case of `COc1cccc(/C=C2/SC(=S)N(CC(=O)NC3C=CS(=O)(=O)C3)C2=O)c1` (stereo not given), the “activity change, negative = inhibition” value is reported as 37.3% (inactive).
With `Cc1nnc(SC(C)C(=O)Nc2ccc(S(=O)(=O)NC3CCCCC3)cc2)s1` (stereo not given) the “activity change, negative = inhibition” value was -8.76% (inactive).
For `COc1ccc(NC(=S)N2CCC(NC(=O)c3cccc(F)c3)CC2)cc1`, the “activity change, negative = inhibition” value was 23.6% (inactive).
For `CCOC(=O)CSc1nc2c(c(=O)n(Cc3ccccc3Cl)c(=O)n2C)n1C`, the “activity change, negative = inhibition” value was 12.3% (inactive).
In the case of `Cc1cc(NC(=O)COc2ccc([N+](=O)[O-])cc2)no1`, the “activity change, negative = inhibition” value is reported as -28.6% (inactive).
In the case of `COc1cc(OC)c(S(=O)(=O)Nc2ccccc2C(=O)O)cc1S(=O)(=O)Nc1ccccc1C(=O)O`, the “activity change, negative = inhibition” value is reported as -13.4% (inactive).
In the case of `NC(=O)c1c(NC(=O)c2ccccc2)sc2c1CCCC2`, the “activity change, negative = inhibition” value is reported as -21.8% (inactive).
In the case of `O=C(CSc1nc2ccccc2[nH]1)Nc1nc(-c2ccccc2)c(-c2ccccc2)o1`, the Potency is reported as 13.1 µM (active).
With `O=C(CN1CCN(S(=O)(=O)c2cccc(Cl)c2)CC1)N1CCCCC1` the “activity change, negative = inhibition” value was -7.81% (inactive).
With `CCOc1ccc(S(=O)(=O)NCCC(=O)NCC2CCCO2)cc1` (stereo not given) the “activity change, negative = inhibition” value was 24% (inactive).
With `COc1ccccc1-n1c(SCC(=O)O)nc2sc3c(c2c1=O)CCC3` the “activity change, negative = inhibition” value was -1.23% (inactive).
With `CCCOc1cccc(C(=O)NCCCNC(=O)c2cccnc2)c1` the “activity change, negative = inhibition” value was 95.6% (inactive).
For `COc1ccc(C(=O)N/N=C(\C)CC(=O)Nc2ccc(Cl)cn2)cc1`, the “activity change, negative = inhibition” value was 34.4% (inactive).
With `CCN(C(=O)c1ccc(Br)cc1)c1ccccc1` the “activity change, negative = inhibition” value was 6.13% (inactive).
For `Oc1ccc(C2Nc3cccc4cccc(c34)N2)cc1`, the Potency was 10.4 µM (active).
With `O=C(NCc1ccncc1)C(=O)NCc1ccco1` the “activity change, negative = inhibition” value was 10.7% (inactive).
With `Cc1ccc(S(=O)(=O)N2CC(C)N(S(C)(=O)=O)C2)cc1` (stereo not given) the “activity change, negative = inhibition” value was 15.5% (inactive).
In the case of `Cc1ccc(CCN2CC(C(=O)NCCc3ccccc3)CC2=O)cc1` (stereo not given), the “activity change, negative = inhibition” value is reported as 68.2% (inactive).
In the case of `O=C(Nc1cccc2ccccc12)N1CCC2(CC1)OCCO2`, the “activity change, negative = inhibition” value is reported as -27.2% (inactive).
For `CN1C(=O)c2ccccc2C(C(=O)NCCCN2CCCC2)C1c1c[nH]c2ccccc12` (stereo not given), the Potency was 10.4 µM (active).
With `COc1ccc(S(=O)(=O)N2CCN(C(=S)NCC3CCCO3)CC2)cc1OC` (stereo not given) the “activity change, negative = inhibition” value was -5.09% (inactive).
With `CC(C)N(Cc1nnc(-c2ccccc2Br)o1)C(=O)c1cc(Cl)nc2ccccc12` the Potency was 14.7 µM (active).
